According to ChEMBL document CHEMBL3988442, “University of Dundee, Small-Polar-MMV Screening Library” (2021):
About 13,000 (27%) of roughly 48,000 compounds showed an effect of 50% or more. The list shows a part of the results.

system: Wolbachia pipientis; assay: Anti-Wolbachia Cell-Based Screen; assay type: functional; set-up: scale not given: in the data most compounds retested in dose-response had high values; settings: 5 µM

Structure (SMILES)	Percent Effect [%]
CCN(C)CC(=O)N1CCC(c2cc(N3CCOCC3)nc(C)n2)CC1	25.94
CCOC[C@@H]1CC[C@H]2[C@H](CCN2C(=O)c2cnccn2)O1	112.7
COc1cc(N2CCN(Cc3ccc(C)o3)C(CCO)C2)nc(N)n1 (stereo unspecified)	-10.52
O=C(NC1CC2(CCN(CCO)CC2)c2ccccc21)c1ccncc1.O=C(O)C(F)(F)F.O=C(O)C(F)(F)F (stereo unspecified)	-8.101
CCn1cc(NC(=O)NCC(C)(C)N2CCc3ccccc3C2)cn1	107.6
CN(C)C(=O)c1ccc(CNc2c(Cl)cccc2C#N)cc1	-8.933
CC(=O)NCc1nnc2n1CCN(Cc1cccs1)C2.O=C(O)C(F)(F)F	-7.249
O=C(NCC[S+]([O-])c1ccccc1)NCC(F)(F)F (stereo unspecified)	-2.779
CC(=O)Nc1cc(CN(C)C)ccc1C	-5.311
CCCC(C)(C)NC(=O)c1ccc(CC2CC(=O)NC2=O)cc1 (stereo unspecified)	-6.168
Cc1nccc(CNC(=O)N2CCN(Cc3ccccc3)C[C@H]2C)n1	-2.521
N[C@H]1CCCN(C(=O)c2cnc(COc3ccccc3)nc2O)C1	-11.28
Cc1ccc(F)c(S(=O)(=O)NCc2cccc(C(=O)N3CCCC3)c2)c1	126.7
Cn1ncc2c1CCCC2NCc1ccc(Cl)s1 (stereo unspecified)	-1.294
CN(Cc1ccccn1)CC1CCCN1c1cccnn1 (stereo unspecified)	130
N#Cc1ccc(SCCC(=O)N(Cc2cccnc2)C2CC2)cc1	-7.889
Cc1cc(C(=O)NC2CCCN(c3ccccc3)C2=O)on1 (stereo unspecified)	-7.232
CC(C)(C)c1nnc(CN2CCN(C(=O)CC3CCCCC3)CC2)o1	-4.944
CCS(=O)(=O)NCCNCc1ccc(Cl)c2cccnc12	1.555
COc1cc(CN2CCN(CC3CC3)[C@@H]3CS(=O)(=O)C[C@@H]32)cc(OC)c1	-1.299
Cc1ccc(CN(C)C(=O)CN2CCCC2c2cnn(C)c2)cc1 (stereo unspecified)	-7.848
Cc1ccc(NC(=O)c2ccc(CC3CC(=O)NC3=O)cc2)cc1O (stereo unspecified)	-14.91

Structure (SMILES)	Percent Effect [%]
Cn1cc(CN2CCc3ncnc(N4CCOCC4)c3CC2)cn1.O=C(O)C(F)(F)F.O=C(O)C(F)(F)F.O=C(O)C(F)(F)F	-9.324
Fc1cccc(NCc2ncc[nH]2)c1	-11.31
Cn1ccnc1CN1CCCN(C(=O)c2ccc3cc[nH]c3c2)CC1	138.1
CCOCc1ncn2c1CN(C(=O)Nc1ccccc1CC)CC2	104.8
CCS(=O)(=O)N1Cc2nccn2CC(Cn2nc(C)nc2C)C1 (stereo unspecified)	6.553
CCOCCN1Cc2cnn(C)c2C(COCC)C1.O=C(O)C(F)(F)F.O=C(O)C(F)(F)F (stereo unspecified)	-55.01
Cc1ncc(CN(C)C2CCCN(c3cccnn3)C2)s1 (stereo unspecified)	87.88
Cc1ccsc1-c1nccn1CCN(C)S(C)(=O)=O	-5.374
c1ccc(OCCN2CCC(c3nnc(-c4cccnc4)o3)CC2)cc1	108.1
CCc1nc(NS(=O)(=O)c2ccc(F)cc2Cl)no1	2.388
COc1ccccc1C(=O)N(C)Cc1nnc2ccccn12	155.2
Cc1nc(NC(=O)CN2C(=O)c3ccccc3NC2C(C)C)sc1C (stereo unspecified)	126.1
CNS(=O)(=O)c1cccc(CNC(=O)c2c(C)nn(C)c2C)c1	-2.541
CS(=O)(=O)NC[C@H]1OC[C@@H]2CCN(Cc3ccc(F)cc3)C[C@@H]21.O=C(O)C(F)(F)F	-22.2
CC(C)CN1C(=O)CO[C@@H]2CN(C(=O)NC(C)C)C[C@H]21	-9.204
Cc1nccn1C1CCCN(C(=O)c2cnn(C)c2C2CC2)C1 (stereo unspecified)	89.3
CCOCC1CN(Cc2ccco2)Cc2nccn2C1.O=C(O)C(F)(F)F (stereo unspecified)	99.94
CC(C)(O)CSCCNC(=O)c1ccc(F)cc1Cl	-9.614
Cl.OC1CCN(Cc2c(C3CCCNC3)[nH]c3ncccc23)CC1 (stereo unspecified)	-8.296
Cc1nc(C)n(CC2CCCN(CCOc3cccc(C#N)c3)C2)n1 (stereo unspecified)	-2.683
CC(C)(C)c1noc(-c2nc3c([nH]2)CCCNC3=O)n1	2.046
O=C(CN1CCc2ccccc21)Nc1ccc(OC(F)F)cc1	-23.08

Structure (SMILES)	Percent Effect [%]
O=c1[nH]c2nc(NCC3CCCO3)ncc2c(=O)n1-c1cccc(F)c1 (stereo unspecified)	-6.626
Cc1nc(C)n(CCCNc2ncnc(C)c2C)n1	-4.271
CC(Cc1ccccc1F)NC(=O)CCc1nc(-c2nnc[nH]2)no1 (stereo unspecified)	5.01
CC(C)S(=O)(=O)NCC1CCCN(C(=O)c2cccnc2)C1 (stereo unspecified)	-9.569
CCOCC(=O)N1CCc2nc(C)nc(NC(C)C)c2CC1	81.04
CN(C)C(=O)N1CCCn2nc(CNC(=O)CCc3cccs3)cc2C1	2.264
Nc1nc(CN2CCCC(Cn3cncn3)C2)nc2ccccc12 (stereo unspecified)	-7.621
O=C(COc1ccccc1)NCC1CCN(Cc2ccsc2)CC1	115.8
Cc1cnn(CCCn2ncc(N3CCC(CN)C3)cc2=O)c1 (stereo unspecified)	-3.735
C[C@H](NS(C)(=O)=O)C(=O)NCc1cc(-c2ccco2)n(CC(F)(F)F)n1	97.84
CC(=O)N1CCN(C(=O)NCCCc2cn[nH]c2C)CC1	-4.106
COc1cc(CNC(=O)NCCCF)cc(Br)c1OC	-2.867
Cc1cc(O)cc(=O)n1CCCC(=O)Nc1n[nH]c2ccccc12	106.8
Cc1ccc(CC(NC(=O)CCS(C)(=O)=O)c2ccccn2)cc1 (stereo unspecified)	-19.62
COc1ccc(C(NC(=O)NCc2nnc3n2CCC3)C2CC2)cc1 (stereo unspecified)	10.5
O=C1CC(N(C(=O)CCc2c[nH]c3ccccc23)C2CC2)C(=O)N1 (stereo unspecified)	78.13
Cc1noc(-c2ccnc(N3CCC(CN4CCOCC4)CC3)c2)n1	3.253
Cc1ccc(N2CCCC3(CCN(C(=O)C4CC4)C3)C2)nn1 (stereo unspecified)	2.415
COc1ccc(N(Cc2ccco2)C(=O)C2CCOC2)cc1F (stereo unspecified)	-6.319
c1ccc(-c2nnn3c2COC(CNCC2CC2)C3)cc1 (stereo unspecified)	-10.69
CC(C)[C@H](NC(=O)c1cccc(CCC(C)(C)O)c1)C(N)=O	-12.73
Cc1nc(N(C)CCN(C)C)c2cnn(C)c2n1	-4.82
